Structures are written as SMILES. Records with an inconclusive call do not appear. Where a call stands in place of a potency, no number is given. Calls of active or inactive are those of the source. The call rests on the fitted dose curve; in most records, active means well fitted cell-killing curve with a large enough effect; inconclusive means small, poorly fitted or top-dose-only effect; inactive means flat fitted curve, though single readings scatter.
Potency means the concentration at half of the fitted maximal effect.

The nature of this experiment: Cellular viability qHTS for adrenocortical cancer (ACC) cell line NCI-H295R (AID 1963990). Further: nearly all actives have a fitted effect of over 60% in size. The conditions noted are these: CellTiter-Glo ATP luminescence, 48 h; series mostly up to 46.1 µM. Summed up: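 Viability of NCI-H295R after 48 h of treatment (final up to 46 uM) measured through cellular ATP luminescence.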
In general terms: qHTS replaces the single test concentration by a dilution series.
For the compound `CC1=C(C(=O)Nc2cc3cn[nH]c3cc2F)C(c2ccc(C(F)(F)F)cc2)CC(=O)N1` (stereo unspecified), the Potency entry is “inactive”.

As to `COc1ccc2c3n(c(=NC(=O)c4cccnc4)nc2c1OC)CCN3`, the activity change, negative = viability loss was -25.5% [at 3.81 µM] (inactive).

As to `CCOc1ccccc1N=Nc1c(C)[nH]n(-c2nc(-c3ccccc3)cs2)c1=O`, the Potency result is “inactive”.

Take `CNC(=O)c1c(F)cccc1Nc1nc(Nc2cc3c(cc2OC)CCN3C(=O)CN(C)C)nc2[nH]ccc12`: the Potency was 1.12 µM (active).

On to `Cc1ccc(C2=Nc3ccc(Cl)cc3OC2)cc1`, for which the Potency result was “inactive”.

With `Clc1ccc2ncc(-c3cccc(NC4CNC4)n3)n2c1`, the Potency result is “inactive”.

The values above are taken from PubChem BioAssay (NCATS).
